# Measurements reported in PMC4081100, “A DNA-binding-site landscape and regulatory network analysis for NAC transcription factors in Arabidopsis thaliana”.
# Experiments:
# Test in all cases: universal protein binding microarray (PBM); transcription factors of Arabidopsis thaliana; high values mean tight binding
# [1] = target: T1, GST-ANAC055(1-171) (Arabidopsis thaliana, UniProt Q9LDY8 1-171); details: protein: recombinant; tags: GST; chain copies: 2; dsDNA, one strand shown
# T1 sequence: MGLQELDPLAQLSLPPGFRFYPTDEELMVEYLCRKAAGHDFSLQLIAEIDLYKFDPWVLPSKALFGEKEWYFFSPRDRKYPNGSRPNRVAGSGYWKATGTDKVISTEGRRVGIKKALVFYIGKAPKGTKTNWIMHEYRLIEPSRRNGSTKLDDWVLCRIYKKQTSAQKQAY
# Procedure, shortened: (§1)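 Binding is expressed as the normalised enrichment score (E-score). Proteins carrying a GST tag, whether NAC-domain, full-length or DNA-binding-domain forms, were induced in cells, and zinc acetate was added for zinc-finger proteins. After purification on glutathione–Sepharose 4B and quantification by A280 or anti-GST western blot, each was applied in duplicate at 200 to 500 nM final to custom all-10-mer Agilent 4 × 180K arrays made double-stranded by primer extension. Gapped and ungapped 8-mers were scored.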
# [2] = target: T2, GST-ATAF1 NAC domain (Arabidopsis thaliana, UniProt Q39013 7-158); details: protein: recombinant; tags: GST; chain copies: 2; dsDNA, one strand shown
# T2 sequence: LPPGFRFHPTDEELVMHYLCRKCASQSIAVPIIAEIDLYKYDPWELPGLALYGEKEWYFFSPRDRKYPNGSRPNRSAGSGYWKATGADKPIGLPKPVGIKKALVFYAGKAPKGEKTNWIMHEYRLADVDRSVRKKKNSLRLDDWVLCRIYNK
# Procedure, shortened: as §1
# [3] = target: T3, GST-NST2(1-184) (Arabidopsis thaliana, UniProt Q9M274 1-184); details: protein: recombinant; tags: GST; chain copies: 2; dsDNA, one strand shown
# T3 sequence: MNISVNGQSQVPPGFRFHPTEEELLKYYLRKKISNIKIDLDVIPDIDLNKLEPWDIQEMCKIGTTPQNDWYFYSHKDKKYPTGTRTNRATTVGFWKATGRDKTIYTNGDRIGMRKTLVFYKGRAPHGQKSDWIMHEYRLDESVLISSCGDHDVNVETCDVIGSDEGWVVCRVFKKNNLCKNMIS
# Procedure, shortened: as §1
# [4] = target: T4, GST-NTL8 NAC domain (Arabidopsis thaliana, UniProt Q9XIN7 14-156); details: protein: recombinant; tags: GST; chain copies: 2; dsDNA, one strand shown
# T4 sequence: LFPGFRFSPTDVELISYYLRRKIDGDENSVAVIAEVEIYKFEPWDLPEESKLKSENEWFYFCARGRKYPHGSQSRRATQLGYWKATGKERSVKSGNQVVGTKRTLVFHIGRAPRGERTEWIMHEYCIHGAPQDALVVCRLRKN
# Procedure, shortened: as §1
# [5] = target: T5, GST-VND3 NAC domain (Arabidopsis thaliana, UniProt Q9FH59 12-162); details: protein: recombinant; tags: GST; chain copies: 2; dsDNA, one strand shown
# T5 sequence: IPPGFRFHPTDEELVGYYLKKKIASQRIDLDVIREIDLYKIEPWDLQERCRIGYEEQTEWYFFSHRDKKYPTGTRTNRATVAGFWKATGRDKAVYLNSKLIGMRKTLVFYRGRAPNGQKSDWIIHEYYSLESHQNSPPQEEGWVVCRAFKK
# Procedure, shortened: as §1
# [6] = target: GST-WRKY1(266-371) (Arabidopsis thaliana, UniProt Q9SI37 266-371); details: protein: recombinant; tags: GST; dsDNA, one strand shown
# Procedure, shortened: as §1
# [7] = target: T6, GST-ANAC092(1-176) (Arabidopsis thaliana, UniProt Q9FKA0 1-176); details: protein: recombinant; tags: GST; chain copies: 2; dsDNA, one strand shown
# T6 sequence: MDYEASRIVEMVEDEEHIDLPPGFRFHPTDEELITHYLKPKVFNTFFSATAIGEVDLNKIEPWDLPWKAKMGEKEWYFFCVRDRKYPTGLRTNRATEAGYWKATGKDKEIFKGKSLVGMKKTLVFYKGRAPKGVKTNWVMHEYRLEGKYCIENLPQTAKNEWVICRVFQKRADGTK
# Procedure, shortened: as §1
# [8] = target: T7, GST-ANAC019 NAC domain (Arabidopsis thaliana, UniProt Q9C932 14-162); details: protein: recombinant; tags: GST; chain copies: 2; dsDNA, one strand shown
# T7 sequence: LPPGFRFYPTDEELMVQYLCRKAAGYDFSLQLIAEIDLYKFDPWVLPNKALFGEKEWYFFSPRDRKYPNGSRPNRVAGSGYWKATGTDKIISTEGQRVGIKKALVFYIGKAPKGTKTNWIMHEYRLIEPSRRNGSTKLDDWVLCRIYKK
# Procedure, shortened: as §1
# [9] = target: T8, GST-ANAC092(1-285) full length (Arabidopsis thaliana, UniProt Q9FKA0 1-285); details: protein: recombinant; tags: GST; chain copies: 2; dsDNA, one strand shown
# T8 sequence: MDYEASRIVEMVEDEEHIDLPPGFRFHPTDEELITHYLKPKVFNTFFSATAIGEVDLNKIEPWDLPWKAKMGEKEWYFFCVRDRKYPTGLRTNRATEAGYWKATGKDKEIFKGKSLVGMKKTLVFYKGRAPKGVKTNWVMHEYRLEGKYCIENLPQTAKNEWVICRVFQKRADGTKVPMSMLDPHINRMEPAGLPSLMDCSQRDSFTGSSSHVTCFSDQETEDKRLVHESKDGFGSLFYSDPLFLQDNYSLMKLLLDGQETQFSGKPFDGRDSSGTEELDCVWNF
# Procedure, shortened: as §1
# [10] = target: T9, GST-NAP(1-166) (Arabidopsis thaliana, UniProt O49255 1-166); details: protein: recombinant; tags: GST; chain copies: 2; dsDNA, one strand shown
# T9 sequence: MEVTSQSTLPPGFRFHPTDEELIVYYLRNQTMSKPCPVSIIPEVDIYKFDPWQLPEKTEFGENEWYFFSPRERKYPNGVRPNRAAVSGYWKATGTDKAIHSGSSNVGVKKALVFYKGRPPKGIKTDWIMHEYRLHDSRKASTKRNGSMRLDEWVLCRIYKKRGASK
# Procedure, shortened: as §1
# [11] = target: T10, GST-VND7 NAC domain (Arabidopsis thaliana, UniProt Q9C8W9 9-158); details: protein: recombinant; tags: GST; chain copies: 2; dsDNA, one strand shown
# T10 sequence: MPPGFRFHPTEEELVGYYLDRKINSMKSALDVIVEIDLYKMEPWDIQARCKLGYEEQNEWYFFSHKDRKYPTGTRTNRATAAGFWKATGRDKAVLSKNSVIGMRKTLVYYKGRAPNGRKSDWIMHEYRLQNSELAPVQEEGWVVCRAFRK
# Procedure, shortened: as §1
# [12] = target: GST-NTL6(1-168) (Arabidopsis thaliana, UniProt Q9SCK6 1-168); details: protein: recombinant; tags: GST; chain copies: 2; dsDNA, one strand shown
# Procedure, shortened: as §1
# GST-WRKY1(266-371), sequence (Q9SI37 266-371): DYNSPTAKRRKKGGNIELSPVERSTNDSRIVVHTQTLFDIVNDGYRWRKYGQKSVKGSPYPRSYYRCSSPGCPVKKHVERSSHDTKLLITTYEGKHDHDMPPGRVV
# GST-NTL6(1-168), sequence (Q9SCK6 1-168): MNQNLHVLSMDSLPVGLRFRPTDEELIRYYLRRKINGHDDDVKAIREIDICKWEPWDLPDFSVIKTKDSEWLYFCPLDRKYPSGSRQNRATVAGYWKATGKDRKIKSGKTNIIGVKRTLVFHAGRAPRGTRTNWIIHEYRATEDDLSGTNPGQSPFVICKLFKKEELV
sequence,measurement,setting,value
AATTGACC,binding signal,[1],0.0684 E-score
same,binding signal,[2],0.176 E-score
same,binding signal,[3],0.0795 E-score
same,binding signal,[4],0.0822 E-score
same,binding signal,[5],0.115 E-score
same,binding signal,[6],0.47 E-score
AGCTTGAC,binding signal,[7],0.0728 E-score
same,binding signal,[8],0.0936 E-score
same,binding signal,[9],0.065 E-score
same,binding signal,[10],0.0572 E-score
same,binding signal,[11],0.099 E-score
same,binding signal,[6],0.447 E-score
GGTCATAC,binding signal,[10],0.108 E-score
same,binding signal,[5],0.115 E-score
same,binding signal,[6],0.421 E-score
AGTCTGAC,binding signal,[8],0.0699 E-score
same,binding signal,[1],0.0555 E-score
same,binding signal,[10],0.0965 E-score
same,binding signal,[11],0.0919 E-score
same,binding signal,[6],0.422 E-score
ATTTTGAC,binding signal,[2],0.15 E-score
same,binding signal,[9],0.0617 E-score
same,binding signal,[3],0.0826 E-score
same,binding signal,[5],0.101 E-score
same,binding signal,[6],0.461 E-score
GACCGGAA,binding signal,[7],0.0538 E-score
same,binding signal,[8],0.213 E-score
same,binding signal,[1],0.0745 E-score
same,binding signal,[4],0.0847 E-score
same,binding signal,[11],0.0568 E-score
same,binding signal,[6],0.404 E-score
AGAAAGTC,binding signal,[8],0.0754 E-score
same,binding signal,[1],0.0896 E-score
same,binding signal,[2],0.103 E-score
same,binding signal,[4],0.0673 E-score
same,binding signal,[5],0.0756 E-score
same,binding signal,[6],0.407 E-score
TATGGTCA,binding signal,[1],0.0561 E-score
same,binding signal,[5],0.0521 E-score
same,binding signal,[6],0.428 E-score
CATTTGAC,binding signal,[1],0.0579 E-score
same,binding signal,[2],0.0746 E-score
same,binding signal,[3],0.0611 E-score
same,binding signal,[5],0.105 E-score
same,binding signal,[6],0.462 E-score
ATTGACTG,binding signal,[12],0.071 E-score
same,binding signal,[2],0.0846 E-score
same,binding signal,[3],0.0623 E-score
same,binding signal,[4],0.0613 E-score
same,binding signal,[11],0.05 E-score
same,binding signal,[6],0.465 E-score
AAAAAGTC,binding signal,[8],0.0791 E-score
same,binding signal,[1],0.209 E-score
same,binding signal,[2],0.184 E-score
same,binding signal,[3],0.122 E-score
same,binding signal,[4],0.0525 E-score
same,binding signal,[5],0.0942 E-score
same,binding signal,[6],0.426 E-score
AAGTTGAC,binding signal,[1],0.0649 E-score
same,binding signal,[2],0.0834 E-score
same,binding signal,[11],0.0703 E-score
same,binding signal,[6],0.476 E-score
AGTCAACG,binding signal,[8],0.0747 E-score
same,binding signal,[9],0.0699 E-score
same,binding signal,[10],0.0565 E-score
same,binding signal,[3],0.114 E-score
same,binding signal,[5],0.115 E-score
same,binding signal,[6],0.494 E-score
ATGTTGAC,binding signal,[2],0.0521 E-score
same,binding signal,[5],0.0635 E-score
same,binding signal,[6],0.474 E-score
AGAGGTAA,binding signal,[7],0.145 E-score
same,binding signal,[12],0.237 E-score
same,binding signal,[8],0.0713 E-score
same,binding signal,[1],0.0996 E-score
same,binding signal,[2],0.106 E-score
same,binding signal,[10],0.0742 E-score
same,binding signal,[4],0.427 E-score
same,binding signal,[5],0.0836 E-score
CCGGTCAG,binding signal,[6],0.44 E-score
AGTCTTCG,binding signal,[6],0.427 E-score
AGTCAAAG,binding signal,[4],0.0881 E-score
same,binding signal,[11],0.0935 E-score
same,binding signal,[6],0.486 E-score
GTCAATAA,binding signal,[12],0.109 E-score
same,binding signal,[1],0.134 E-score
same,binding signal,[2],0.135 E-score
same,binding signal,[10],0.122 E-score
same,binding signal,[3],0.118 E-score
same,binding signal,[11],0.112 E-score
same,binding signal,[6],0.457 E-score
AATTTGAC,binding signal,[1],0.0892 E-score
same,binding signal,[2],0.237 E-score
same,binding signal,[5],0.0556 E-score
same,binding signal,[6],0.451 E-score
TTAGTCAA,binding signal,[8],0.12 E-score
same,binding signal,[2],0.107 E-score
same,binding signal,[9],0.0778 E-score
same,binding signal,[5],0.11 E-score
same,binding signal,[6],0.481 E-score
AGGTCAGC,binding signal,[11],0.078 E-score
same,binding signal,[6],0.451 E-score
ATAAGTCA,binding signal,[12],0.161 E-score
same,binding signal,[9],0.101 E-score
same,binding signal,[5],0.105 E-score
same,binding signal,[6],0.443 E-score
TAGTCAGA,binding signal,[2],0.0564 E-score
same,binding signal,[5],0.065 E-score
same,binding signal,[6],0.428 E-score
TAGTCAAA,binding signal,[1],0.136 E-score
same,binding signal,[2],0.272 E-score
same,binding signal,[5],0.105 E-score
same,binding signal,[6],0.477 E-score
AGTCTTTG,binding signal,[7],0.0553 E-score
same,binding signal,[12],0.0583 E-score
same,binding signal,[8],0.0679 E-score
same,binding signal,[1],0.0944 E-score
same,binding signal,[11],0.125 E-score
same,binding signal,[6],0.424 E-score
CGTCTGAC,binding signal,[6],0.418 E-score
